PubChem BioAssay
Some of the results follow. Active and inactive are the calls of the source.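 Rule for the calls, unless noted: active = GFP response above 150% of the DMSO level; inconclusive = fewer than 70 events counted for a yeast strain; inactive = the rest.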

How the values were obtained:
[1] = RPL19A-GFP modulators, yeast TOR pathway, confirmation, cell-based, S. cerevisiae, flow cytometry, cherry picks, mother/daughter gates (AID 2270;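 active = GFP response below 50% of the DMSO control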); conditions: S. cerevisiae RPL19A-GFP strain, 3 h, at 10 µM, stronger effect = lower value, 100 = same GFP as DMSO wells
[2] = LAP4-GFP expression modulators in yeast, confirmation, cell-based, cherry picks, flow cytometry, mother/daughter gates (AID 2271;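 active = GFP response above 150% of the DMSO control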;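 note: ratio of sample to DMSO plate mean so 100% equals DMSO level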); conditions: S. cerevisiae LAP4-GFP strain, 3 h, at 10 µM, stronger effect = higher value, 100 means same as DMSO control
[3] = modulators of MEP2-GFP levels in yeast, confirmation, S. cerevisiae, flow cytometry GFP, cherry picks (AID 2272;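 active = GFP response above 150% of the DMSO control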;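 note: ratio of well signal to plate DMSO mean so 100% equals DMSO level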); conditions: S. cerevisiae MEP2-GFP strain, 3 h, at 10 µM, stronger effect = higher value
[4] = AGP1-GFP expression modulators, hit retest, confirmation, cell-based, flow cytometry, S. cerevisiae, cherry picks (AID 2273);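 note: median GFP channel fluorescence over the whole cell population gate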; conditions: S. cerevisiae AGP1-GFP strain, 3 h, at 10 µM
[5] = modulators of CIT2-GFP expression in yeast, confirmation, S. cerevisiae, GFP fusion, cherry picks, mother/daughter gates (AID 2274); conditions: S. cerevisiae CIT2-GFP strain, flow cytometry, 3 h, at 10 µM, stronger effect = higher value
[6] = compound autofluorescence in yeast s288c, dose response, artefact control for yeast TOR pathway GFP screen, s288c strain (AID 2757;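 active = fluorescence span over the dose series, or activity score, above about 33, limit read from the data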;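 note: thousands of bead-calibrated equivalent soluble fluorophore molecules from median cell fluorescence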); conditions: S. cerevisiae s288c, 520 nm autofluorescence, flow cytometry, 3 h; at 33 µM; stronger effect = higher value; zero means same as solvent-only cells
[7] = measured here: daughter cell gate
[8] = measured here: mother cell gate
[9] = measured here: mother cell gate response
[10] = measured here: daughter cell gate response

For `O=C1C=C(c2ccc(Cl)cc2)C(=O)N1Nc1ccccc1`, the GFP response vs DMSO [1] was 61.9% (inactive), the GFP response vs DMSO [1, 7] was 89.1% and the GFP response vs DMSO [1, 8] was 51.9%. The GFP response relative to DMSO [2] was 96.2% (inactive), the GFP response relative to DMSO [2, 9] was 81.9% and the GFP response vs DMSO [3] was 113% (inactive). For the same compound, the GFP response, % of DMSO [4] was 102% (inactive), the GFP response, % of DMSO [5] was 66.5% (inactive) and the GFP response, % of DMSO [5, 7] was 99.7%. For the same compound, the GFP response, % of DMSO [5, 8] was 53.7% and the fluorescence change (kMESF span) [6] was 0.3 (inactive).
With `COc1ccc(C2C3=C(CCCC3=O)N(CC(=O)O)C3=C2C(=O)CCC3)cc1Cl` the GFP response vs DMSO [1] was 102% (inactive), the GFP response vs DMSO [1, 7] was 99% and the GFP response vs DMSO [1, 8] was 98.5%. The GFP response relative to DMSO [2] was 93.8% (inactive), the GFP response vs DMSO [3] was 100% (inactive) and the GFP response, % of DMSO [4] was 104% (inactive). The GFP response, % of DMSO [5] was 111% (inactive), the GFP response, % of DMSO [5, 7] was 111% and the GFP response, % of DMSO [5, 8] was 111%.
In the case of `O=C(Nc1cc(F)c(Br)cc1F)c1ccc(Cl)cc1`, the GFP response vs DMSO [1] is reported as 99.3% (inactive), the GFP response vs DMSO [1, 7] is reported as 93.3% and the GFP response vs DMSO [1, 8] is reported as 87.2%. The GFP response relative to DMSO [2] was 97.7% (inactive), the GFP response vs DMSO [3] was 106% (inactive) and the GFP response, % of DMSO [4] was 98.8% (inactive). For the same compound, the GFP response, % of DMSO [5] was 103% (inactive), the GFP response, % of DMSO [5, 7] was 94% and the GFP response, % of DMSO [5, 8] was 94.9%.
With `Cc1ccc(NC(=O)c2ccc(Cl)c(N3C(=O)C=CC3=O)c2)cc1` the GFP response vs DMSO [1] was 86.1% (inactive), the GFP response vs DMSO [1, 8] was 69.8% and the GFP response relative to DMSO [2] was 217% (active). The GFP response relative to DMSO [2, 9] was 186%, the GFP response vs DMSO [3] was 129% (inactive) and the GFP response, % of DMSO [4] was 97.1% (inactive). For the same compound, the GFP response, % of DMSO [5] was 84.9% (inactive).
For `O=C(Nc1cccc(F)c1)c1ccccc1`, the GFP response vs DMSO [1] was 99.4% (inactive), the GFP response relative to DMSO [2] was 97% (inactive) and the GFP response relative to DMSO [2, 10] was 97.5%. The GFP response relative to DMSO [2, 9] was 96.2%, the GFP response vs DMSO [3] was 103% (inactive) and the GFP response, % of DMSO [4] was 95.9% (inactive). For the same compound, the GFP response, % of DMSO [5] was 98.8% (inactive), the GFP response, % of DMSO [5, 7] was 99.2% and the GFP response, % of DMSO [5, 8] was 88.2%.
With `CCC1CCCCN1S(=O)(=O)c1ccc(C(=O)Nc2nnc(-c3ccccc3Cl)o2)cc1` (stereo not drawn) the GFP response vs DMSO [1] was 97.6% (inactive), the GFP response relative to DMSO [2] was 95.4% (inactive) and the GFP response relative to DMSO [2, 10] was 89.6%. For the same compound, the GFP response vs DMSO [3] was 102% (inactive), the GFP response, % of DMSO [4] was 101% (inactive) and the GFP response, % of DMSO [5] was 98.3% (inactive).
With `CN(C)c1ccc(/C=C/c2ccc3ccccc3[n+]2C)cc1` the GFP response vs DMSO [1] was 95.3% (inactive), the GFP response vs DMSO [1, 7] was 90% and the GFP response vs DMSO [1, 8] was 88.7%. The GFP response relative to DMSO [2] was 98.7% (inactive), the GFP response vs DMSO [3] was 107% (inactive) and the GFP response, % of DMSO [4] was 89.5% (inactive). The GFP response, % of DMSO [5] was 107% (inactive) and the GFP response, % of DMSO [5, 8] was 95.5%.
With `O=C(c1cccc(COc2ccc(Cl)cc2Cl)c1)N1CCN(c2ccccn2)CC1` the GFP response vs DMSO [1] was 80% (inactive), the GFP response vs DMSO [1, 7] was 83.6% and the GFP response relative to DMSO [2] was 114% (inactive). The GFP response relative to DMSO [2, 10] was 107%, the GFP response relative to DMSO [2, 9] was 117% and the GFP response vs DMSO [3] was 103% (inactive). For the same compound, the GFP response, % of DMSO [4] was 86.6% (inactive), the GFP response, % of DMSO [5] was 95.9% (inactive) and the GFP response, % of DMSO [5, 7] was 90.2%. The GFP response, % of DMSO [5, 8] was 95.6%.
In the case of `COc1cccc(/C(C)=N/NC(=O)c2ccc(N(C)C)cc2)c1`, the GFP response vs DMSO [1] is reported as 99.7% (inactive), the GFP response vs DMSO [1, 7] is reported as 96.5% and the GFP response vs DMSO [1, 8] is reported as 99.7%. For the same compound, the GFP response relative to DMSO [2] was 93% (inactive), the GFP response vs DMSO [3] was 99.5% (inactive) and the GFP response, % of DMSO [4] was 98.9% (inactive). For the same compound, the GFP response, % of DMSO [5] was 102% (inactive), the GFP response, % of DMSO [5, 7] was 102% and the GFP response, % of DMSO [5, 8] was 89.8%.
In the case of `Cc1nn2c(N3CCCC3)cc(C(C)C)nc2c1-c1ccccc1`, the GFP response vs DMSO [1] is reported as 100% (inactive), the GFP response vs DMSO [1, 7] is reported as 92.4% and the GFP response relative to DMSO [2] is reported as 102% (inactive). The GFP response relative to DMSO [2, 10] was 97.5%, the GFP response relative to DMSO [2, 9] was 103% and the GFP response vs DMSO [3] was 101% (inactive). The GFP response, % of DMSO [4] was 97.8% (inactive), the GFP response, % of DMSO [5] was 97.3% (inactive) and the GFP response, % of DMSO [5, 7] was 97.4%. For the same compound, the GFP response, % of DMSO [5, 8] was 95.6%.
